Screens (PubChem)
Compounds with a hit are over-represented: about 9.6% of the library has one in this group of screens.
Ins promoter up: MIN6 insulin promoter up-regulation | MIN6 insulin promoter-GFP reporter, high-content imaging; hits give high values | z-score at 5 µM | 190,000 tested, 0.3% active;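 active = z-score above 3 at 5 µM with at least 500 cells counted in the well; inconclusive = wells under 500 cells, flagged as cytotoxic or low count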
Autophagy mod: autophagy modulation, high-content screen; MEF GFP-LC3 puncta imaging; test concentration mostly 10 µM; 190,000 tested, 0.98% active; calls only at 10 µM (by protocol);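 active = percentage of spot-positive cells more than 3 SD above its plate mean, without a fluorescence outlier flag or 80% toxicity; inconclusive = no clear call, values can overlap the other calls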;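 note: spot-positive cell cutoff set from DMSO-treated cells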
HCT116 PTEN-null: suppresses growth of cells with PTEN deletion; HCT116 PTEN-null viability, CellTiter-Glo, 60 h; hits give low values; viability, % at 10 µM; 140,000 tested, 1.2% active; AID 827;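 active = viability at or below a set limit, 4 SD under the median of all tested compounds, cut at about 3.7% in these data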;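 note: PTEN knockout HCT116 line with beta catenin targeted HCT116 as companion control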
L major viab: reduces viability of Leishmania major promastigotes. resazurin fluorescence viability. inhibition, % at 10 µM. 200,000 tested, 9% active. AID 1063; in the data active = inhibition above about 50%;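 note: promastigotes grown with compound for 44 hours at 28 °C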
HCT116 bCat-KO: beta-catenin-lacking colon tumor cell growth suppression; HCT116 beta-catenin knockout viability, CellTiter-Glo, 60 h; hits give low values; viability, % at 10 µM; AID 818; 140,000 tested, 1.5% active;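 active = viability at or under a set limit, the compound median less 4 SD, cut at about 6% in these data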;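 note: 0% = Hyamine 1622 control at 20 µM and 100% = untreated cell control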
Insulin prom inh: TRM-6 insulin promoter activity inhibition | 130,000 tested, 0.9% active | TRM-6 cells (human fetal islet line), insulin promoter-eGFP reporter, imaging; reporter expression induced with tamoxifen | AID 1273 | inhibition, % at 2 µM;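 active = inhibition above the mean plus 3 SD, with well images judged a real hit on visual review, cut at about 60% in these data, passing the limit was not always enough; inconclusive = inhibition over the cutoff but images rejected on review; inactive = inhibition not above the cutoff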
Active calls of the source: *; i = inactive; u = inconclusive; x = no result shown; + = active, no number.

SMILES	Ins promoter up	Autophagy mod	HCT116 PTEN-null	L major viab	HCT116 bCat-KO	Insulin prom inh
Cc1cc2c(cc1C)N(C(=O)CSc1nncn1C)C(C)(C)c1ssc(=S)c1-2	x	i	95	20	90	-85
CCN(CCCNC(=O)CCCCn1c(=O)[nH]c2ccccc2c1=O)c1ccccc1	-0.4	i	100	13	101	x
CCn1cc(C(=O)O)c(=O)c2cc(F)c(N/N=C/c3ccccc3[N+](=O)[O-])cc21	-0.29	i	5	78*	4.1*	x
COc1cccc(/C=N/Nc2nc3ccccc3[nH]2)c1OC	0.88	x	x	x	x	x
Cc1cccc(Nc2nc(-c3ccccn3)cs2)n1	-1.2	i	20	100*	17	-23
O=C(O)c1cc(S(=O)(=O)Nc2ccc(N3CCCCC3)cc2)ccc1Cl	-0.72	i	x	-9	x	-43
COc1cc(/C=N/N2CCN(C3c4ccccc4-c4ccccc43)CC2)cc(OC)c1OC	0.01	i	78	24	82	-26
O=C(CCc1nnc(Cc2ccc3c(c2)OCO3)o1)NCc1nc2ccccc2s1	x	i	x	-3	x	78*
O=C1c2ccsc2SCCN1Cc1ccc(Cl)cc1Cl	0.78	i	53	7	60	-66
N/C(=N\OC(=O)/C=C/c1ccc(Br)cc1)c1ccccn1	-0.44	i	83	77*	79	-8
COc1ccc(-c2cc(C(=O)N3CCN(C(c4ccccc4)c4ccccc4)CC3)no2)cc1OC	-1.2	i	68	94*	80	x
Cc1cc(C)c2nc(NC(=O)c3ccc(OCC4CCCO4)cc3)sc2c1 (stereo unspecified)	0.18	i	39	73*	36	48
Cc1ccc([N+](=O)[O-])cc1NC(=O)c1cccs1	3.2*	i	x	0	x	x
COc1ccccc1N(Cc1ccccc1)S(=O)(=O)c1cccc(C(=O)Nc2ccc(C(C)=O)cc2)c1	-0.61	i	82	75*	78	26
CCOC(=O)c1c(NC(=S)NCc2ccccc2)sc2c1CCN(C(=O)OCC)C2	-0.26	x	x	x	x	x
CC(C)c1ccccc1OCCCCCNCCO	x	i	72	91*	78	x
N=c1c2c(-c3ccccc3)c(-c3ccccc3)n(Cc3ccco3)c2ncn1CCN1CCOCC1	-1.3	+	1.6*	100*	1.2*	-10
COc1ccc(/C=N/N2CCOCC2)cc1COc1ccc(F)cc1	x	i	x	3	x	x
Cc1ccc(C)c2c1cc(C)c1nnc(SCC(=O)NCc3ccc4c(c3)OCO4)n12	-0.88	i	91	70*	93	-28
CCCOc1ccc(CN(CCC#N)C(=S)NC(=O)c2ccccc2)cc1	-0.29	i	22	85*	26	-4
O=C1NCCCC1C(=O)N/N=C/c1ccccc1[N+](=O)[O-] (stereo unspecified)	0.07	x	x	x	x	x
Cc1cc(N)n2ncc(-c3cccc(Br)c3)c2n1	-0.69	i	80	41	71	93*
COc1ccc(S(=O)(=O)N(C(=O)c2ccncc2)c2ccc(OC(=O)c3ccncc3)cc2)cc1	0.78	i	x	-3	x	x
O=C(/C(=C/O)N=Nc1cccc(C(F)(F)F)c1)c1ccccc1	1.1	i	x	5	x	33
O=c1[nH]c(CSc2ncccn2)nc2c1cnn2-c1ccccc1	-0.18	i	99	54*	89	-5
SMILES	Ins promoter up	Autophagy mod	HCT116 PTEN-null	L major viab	HCT116 bCat-KO	Insulin prom inh
CC(NCc1ccccc1O)c1ccccc1 (stereo unspecified)	0.87	i	x	6	x	x
CC(C)C(=O)Nc1ccc(Cc2ccc(NC(=O)C(C)C)c(O)c2)cc1O	-0.34	i	89	7	97	24
Cc1ccc2c(n1)CC(C)(C)C/C2=N\O	x	i	89	-5	84	90*
COc1cccc(NC(=O)CSc2nnc(Cn3c(=O)sc4ccccc43)n2C)c1	1.6	i	100	-9	94	x
COc1ccc(OC)c(NC(=O)CN(c2ccc(C)cc2)S(=O)(=O)c2c(C)noc2C)c1	-0.36	i	81	75*	91	x
NS(=O)(=O)c1ccc(NNC(=O)c2ccccc2)cc1	-0.03	x	x	x	x	x
Cc1cccc(NC(=O)c2cc(N3CCOCC3)nc3ccccc23)c1	-0.33	i	85	-2	99	-41
Cc1ccc2nc(/C(C#N)=C/c3cn[nH]c3-c3ccc(F)cc3)[nH]c2c1	-0.67	i	1.2*	26	1.5*	-3
Cc1cccc(NC(=O)N2CCN(Cc3ccc4c(c3)OCO4)CC2)c1C	-0.23	i	x	56*	x	x
Cc1cc(/C=N\NC(=O)CC(=O)NC2CCCCC2)c(C)n1-c1cccc(Cl)c1Cl	-1.1	i	80	95*	76	33
Cc1ccc(-c2cnc(NCc3cc4c(cc3[N+](=O)[O-])OCO4)n2C)cc1C	-1.1	i	x	95*	x	-15
CC1CCCN(C(=O)c2ccc3c(c2NCCO)C(=O)c2ccccc2C3=O)C1 (stereo unspecified)	-1.1	i	59	91*	51	28
Cc1ccc(-n2c3c(c(=O)[nH]c2=O)C(NS(=O)(=O)c2ccc(C)cc2)(C(F)(F)F)C(=O)N3)cc1 (stereo unspecified)	-0.09	i	103	-5	94	0
CC(C)(C)c1nn(-c2ccccc2)c2[nH]c(=O)c(CNCc3ccco3)cc12	0.48	i	24	12	36	-27
CS(=O)(=O)c1nc(-c2ccccc2)cc(-c2ccccc2)c1C#N	-0.83	i	2.4*	22	1.9*	20
CCc1nc(C)cn1S(=O)(=O)c1ccc([N+](=O)[O-])cc1	x	i	x	100*	x	x
C=CCN(CC=C)CCOc1ccccc1F	-0.17	i	95	31	97	-17
O=C(O)CC1S/C(=N/N=C/C2CC=CCC2)NC1=O (stereo unspecified)	x	i	x	-4	x	35
CN1C(=O)c2ccc(N3CCCC3)cc2C1=O	x	i	97	1	98	30
CN(CC(O)Cn1c2ccccc2c2ccccc21)S(C)(=O)=O (stereo unspecified)	0.31	i	x	5	x	-71
O=C(c1ccccc1)c1c[nH]c(C(=O)NNc2ccccc2)c1	-0.1	i	x	89*	x	x
Cn1c(Cl)nc2c1c(=O)n(Cc1cccc(Br)c1)c(=O)n2C	0.17	i	74	10	73	x
COc1cc(/C=C2\SC(=Nc3ccccc3)N(CCc3c[nH]c4ccccc34)C2=O)ccc1OC(C)C(=O)O (stereo unspecified)	0.02	i	82	-7	87	-7
CCCC(=O)OCCNc1cc(SCc2ccco2)c2nonc2c1[N+](=O)[O-]	0.43	i	14	16	2.7*	37
C/C(=N\Nc1ccccn1)c1ccc2c(c1)OCO2	-0.24	i	x	24	x	43
COc1cccc(-c2csc(/C(C#N)=C/Nc3cc4oc5ccccc5c4cc3OC)n2)c1	x	i	x	-2	x	-10
Cc1c(Cl)cccc1N=c1c([N+](=O)[O-])nn(-c2ccccc2)n1O	x	+	69	10	67	x
Cc1cc(C)n(-c2ccc(C(=O)Nc3nc4ccccc4s3)cc2)n1	-0.27	i	90	-7	92	-15
